Measurements as given in PubChem BioAssay (NCI).
“And” between values parts separate entries of the source, which are not always exact repeats. Equal values may be shown once. The panel holds about 79,000 compounds, 15% with a hit somewhere; the sample as a whole holds those more often. Where a structure was tested more than once in an assay, its records may differ in their call. The source made the active and inactive calls. No stated cut-off is given here; in the data, active means growth inhibition above about 70%; inactive means the rest.

Experiments:
[1] = NCI Yeast Anticancer Drug Screen. Data for the wt1 strain (AID 149);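 further: 0% = growth of vehicle-treated wt1 cultures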; conditions: S. cerevisiae wt1 strain (SPY 50644) growth inhibition, stronger effect = higher value
Procedure, shortened: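 Readout: yeast growth inhibition, normalised to vehicle controls, in the wt1 strain exposed to test compounds.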

[2] = NCI Yeast Anticancer Drug Screen. Data for the rad50 strain (AID 155);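 further: 0% = growth of vehicle-only cultures of the same strain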; conditions: S. cerevisiae rad50 strain growth inhibition, stronger effect = higher value
Procedure, shortened: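 Compounds were tested on a yeast strain with an engineered DNA damage repair alteration; the reported value is growth inhibition normalised to vehicle treatment.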

[3] = NCI Yeast Anticancer Drug Screen. Data for the mec2-1 strain (AID 157); conditions: S. cerevisiae mec2-1 strain, stronger effect = higher value
Procedure, shortened: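 Compounds were applied to mec2-1 yeast cells. Their growth was then compared with that of vehicle-treated cultures to give growth inhibition.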

[4] = NCI Yeast Anticancer Drug Screen. Data for the rad14 strain (AID 159);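 further: 0% = growth of vehicle-treated control cultures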; conditions: S. cerevisiae rad14 strain growth inhibition, stronger effect = higher value
Procedure, shortened: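 Compound-treated yeast with a defined DNA-repair lesion; growth inhibition normalised to vehicle-treated cultures.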

[5] = NCI Yeast Anticancer Drug Screen. Data for the sgs1 mgt1 strain (AID 161);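 further: 0% = growth of cultures given vehicle only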; conditions: S. cerevisiae sgs1 mgt1 strain, stronger effect = higher value
Procedure, shortened: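 Compounds are added to genetically altered yeast, and growth is compared with cultures given vehicle alone to give percent inhibition.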

[6] = NCI Yeast Anticancer Drug Screen. Data for the CLN2oe strain (AID 163);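 further: 0% = growth of vehicle-only control cultures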; conditions: S. cerevisiae CLN2oe strain, stronger effect = higher value
Procedure, shortened: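 Cells of an engineered yeast line with disturbed cell-cycle regulation are treated with compound. Inhibition of growth is then calculated relative to the vehicle-treated reference.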

[7] = NCI Yeast Anticancer Drug Screen. Data for the cln2 rad14 strain (AID 165);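 further: 0% = growth equal to vehicle treated cultures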; conditions: S. cerevisiae cln2 rad14 strain, stronger effect = higher value
Procedure, shortened: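 Strain: cln2 rad14 yeast, altered in cell cycle control and DNA damage repair. Read-out: growth inhibition vs vehicle.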

[8] = NCI Yeast Anticancer Drug Screen. Data for the bub3 strain (AID 167); conditions: S. cerevisiae bub3 mutant strain, stronger effect = higher value
Procedure, shortened: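 Growth of a checkpoint-deficient yeast mutant is measured after compound exposure. Values represent inhibition relative to vehicle.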

[9] = NCI Yeast Anticancer Drug Screen. Data for the wt2 strain (AID 169);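 further: 0% = growth of vehicle-treated yeast cultures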; conditions: S. cerevisiae wt2 strain growth inhibition, stronger effect = higher value
Procedure, shortened: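 Growth of compound-treated yeast is measured and expressed as inhibition relative to vehicle-only controls.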

[10] = NCI Yeast Anticancer Drug Screen. Data for the mlh1 strain (AID 171);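 further: 0% = growth of vehicle-treated control cultures of the same strain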; conditions: S. cerevisiae mlh1 strain growth inhibition, stronger effect = higher value
Procedure, shortened: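 Test agents were incubated with yeast bearing a defined DNA damage repair or cell cycle control alteration; values are growth inhibition normalised to vehicle-treated cultures.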

[11] = NCI Yeast Anticancer Drug Screen. Data for the sgs1 strain (AID 173);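 further: 0% = growth of vehicle-only control cultures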; conditions: S. cerevisiae sgs1 mutant, stronger effect = higher value
Procedure, shortened: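 Strain with an altered DNA repair or cell cycle pathway exposed to compound. Growth then measured. Value = inhibition versus vehicle control.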

[12] = NCI Yeast Anticancer Drug Screen. Data for the mlh1 rad18 strain (AID 175); conditions: S. cerevisiae mlh1 rad18 strain growth inhibition, stronger effect = higher value
Procedure, shortened: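 A repair-deficient yeast strain is exposed to test compound, and growth is scored relative to vehicle-treated controls.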

[13] = NCI Yeast Anticancer Drug Screen. Data for the rad18 strain (AID 177); conditions: S. cerevisiae rad18 mutant growth inhibition, stronger effect = higher value
Procedure, shortened: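 DNA-repair-defective yeast; compound treatment; growth inhibition scored against vehicle.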

[14] = NCI Yeast Anticancer Drug Screen. Data for the mgt1 strain (AID 153); conditions: S. cerevisiae mgt1 mutant growth inhibition, stronger effect = higher value
Procedure, shortened: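 Compounds were applied to mgt1 mutant yeast, and growth was then compared against vehicle-treated control cultures to give percent inhibition.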

[15] = at 5.0 µM (retest, dose inferred, filed as 0.5)
[16] = at 50.0 µM (retest, dose inferred, filed as 5.0)

Measured: growth inhibition

CNc1ccc2[nH]c3ccccc3c2c1
inactive: [1]; at 1.2 µM 0% | [1]; at 3.7 µM 0% | [1]; at 11.0 µM 1% | [1]; at 33.0 µM -4% | [1]; at 100.0 µM 28% | [2]; at 1.2 µM -1% | [2]; at 3.7 µM -2% | [2]; [15] 7% | [2]; at 11.0 µM -2% | [2]; at 33.0 µM 1% | [2]; [16] 25% | [2]; at 100.0 µM 58% | [3]; at 1.2 µM -1% | [3]; at 3.7 µM 1% | [3]; [15] -1% | [3]; at 11.0 µM 0% | [3]; at 33.0 µM 1% | [3]; [16] -5% | [3]; at 50.0 µM 62.9% | [3]; at 100.0 µM 59% | [4]; at 1.2 µM -3% | [4]; at 3.7 µM -5% | [4]; at 11.0 µM -3% | [4]; at 33.0 µM 4% | [5]; [15] -11% | [5]; [16] 13% | [6]; at 1.2 µM -6% | [6]; at 3.7 µM -7% | [6]; at 11.0 µM 0% | [6]; at 33.0 µM -5% | [6]; at 100.0 µM 52% | [7]; [15] -14% | [7]; [16] 20% | [7]; at 50.0 µM 15.2% | [8]; at 1.2 µM -4% | [8]; at 3.7 µM -7% | [8]; [15] -11% | [8]; at 11.0 µM -8% | [8]; at 33.0 µM -10% | [8]; [16] -4% | [8]; at 50.0 µM 66.6% | [8]; at 100.0 µM 54% | [9]; at 1.2 µM -1% | [9]; at 3.7 µM -1% | [9]; at 11.0 µM 3% | [9]; at 33.0 µM 5% | [9]; at 100.0 µM 59% | [10]; at 1.2 µM 3% | [10]; at 3.7 µM 1% | [10]; at 11.0 µM 0% | [10]; at 33.0 µM 1% | [10]; at 100.0 µM 65% | [11]; at 1.2 µM 0% | [11]; at 3.7 µM 4% | [11]; at 11.0 µM 3% | [11]; at 33.0 µM 11% | [12]; [15] -20% | [13]; at 1.2 µM 2% | [13]; at 3.7 µM 0% | [13]; at 11.0 µM -11% | [13]; at 33.0 µM 18%
active: [2]; at 50.0 µM 90% | [4]; at 100.0 µM 80% | [5]; at 50.0 µM 80.9% | [11]; at 100.0 µM 83% | [12]; [16] 77% | [12]; at 50.0 µM 82.7% | [13]; at 100.0 µM 85%

COc1ccc2[nH]c3c(C)c4cc[n+](C)cc4c(C)c3c2c1
active: [2]; at 33.0 µM 78% and 88% | [2]; [16] 85% and 82% | [2]; at 100.0 µM 92% and 94%
inactive: [1]; at 1.2 µM 18% and 15% | [1]; at 3.7 µM 45% and 16% | [1]; at 11.0 µM 45% and 26% | [1]; at 33.0 µM 43% and 41% | [1]; at 100.0 µM 43% and 63% | [14]; at 1.2 µM 15% and 2% | [14]; at 3.7 µM 28% and 12% | [14]; at 11.0 µM 26% and 24% | [14]; at 33.0 µM 38% and 29% | [14]; at 100.0 µM 39% and 55% | [2]; at 1.2 µM 22% and 7% | [2]; at 3.7 µM 35% and 34% | [2]; [15] 29% and 31% | [2]; at 11.0 µM 60% | [2]; at 50.0 µM 31.6% and 64.8% | [3]; at 1.2 µM 15% and 23% | [3]; at 3.7 µM 45% and 18% | [3]; [15] 9% and 3% | [3]; at 11.0 µM 53% and 27% | [3]; at 33.0 µM 44% and 36% | [3]; [16] 44% and 16% | [3]; at 50.0 µM 21.2% and 56.6% | [3]; at 100.0 µM 53% and 61% | [4]; at 1.2 µM 0% and 6% | [4]; at 3.7 µM 17% and 15% | [4]; at 11.0 µM 25% | [4]; at 33.0 µM 27% and 40% | [4]; at 100.0 µM 36% and 61% | [5]; [15] 18% and 28% | [5]; [16] 41% and 52% | [5]; at 50.0 µM 45.8% and 36.4% | [6]; at 1.2 µM 45% and -9% | [6]; at 3.7 µM 45% and 0% | [6]; at 11.0 µM 55% and -5% | [6]; at 33.0 µM 50% and 20% | [6]; at 100.0 µM 40% and 66% | [7]; [15] 2% and 24% | [7]; [16] 25% and 30% | [7]; at 50.0 µM 39.2% and 23.3% | [8]; at 1.2 µM 18% and 8% | [8]; at 3.7 µM 30% and 22% | [8]; [15] 19% and 2% | [8]; at 11.0 µM 28% and 23% | [8]; at 33.0 µM 33% and 32% | [8]; [16] 50% and 20% | [8]; at 50.0 µM 22.9% and 34.1% | [9]; at 1.2 µM -13% and -31% | [9]; at 3.7 µM -14% and -11% | [9]; at 11.0 µM -15% and -11% | [9]; at 33.0 µM -13% and 14% | [10]; at 1.2 µM 34% and 19% | [10]; at 3.7 µM 34% and 35% | [10]; at 11.0 µM 41% | [10]; at 33.0 µM 56% | [11]; at 1.2 µM 18% and 25% | [11]; at 3.7 µM 32% and 39% | [11]; at 11.0 µM 51% and 42% | [11]; at 33.0 µM 42% and 52% | [12]; [15] 23% and 19% | [12]; [16] 52% and 32% | [12]; at 50.0 µM 56.5% | [13]; at 1.2 µM 23% and 27% | [13]; at 3.7 µM 40% and 35% | [13]; at 11.0 µM 38% | [13]; at 33.0 µM 45% and 44%
30% (inactive) and 79% (active): [8]; at 100.0 µM
46% (inactive) and 77% (active): [10]; at 100.0 µM
50% (inactive) and 82% (active): [11]; at 100.0 µM
41% (inactive) and 82% (active): [13]; at 100.0 µM
11% (inactive) and 73% (active): [9]; at 100.0 µM
